# Only some compounds are listed: those with a hit (about 2% of all), similar ones and a draw of the others.
# Arbovirus anti = arbovirus infection inhibition; AID 1251; arbovirus infection cell-based antiviral screen; inhibition, % at 10 µM; hit rate 0.37% among 200,000; in the data active = inhibition above about 30%
# Efa HMGR inh = blocks class II HMG-CoA reductase of Enterococcus faecalis; purified E. faecalis HMGR, NADPH absorbance 340 nm kinetic; inhibition, % at 10 µM; hit rate 0.41% among 190,000; AID 1066;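 active = inhibition above a set limit, the median over all tested compounds plus 3 SD, cut at about 9.5% in these data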;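 note: enzyme runs in reverse so mevalonate oxidation gives rising NADPH absorbance; 0% = complete reaction with DMSO and 100% = background rate lacking mevalonate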
# Wee1 stabilizer = blocks degradation of human Wee1 kinase; P30291; reporter increase, % at 5 µM; HeLa Luc-Wee1K328M stability, luciferase luminescence; 100% = proteasome inhibitor MG132 effect; hit rate 1.2% among 220,000;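 active = activation above the mean of all tested compounds plus 3 SD, set per screening run, cut at about 8.8% in these data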;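 note: cells exposed to compound for 20 h before luminescence read; 0% = DMSO alone and 100% = MG132 at 30 µM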
# Target sequence (P30291 whole entry K328M): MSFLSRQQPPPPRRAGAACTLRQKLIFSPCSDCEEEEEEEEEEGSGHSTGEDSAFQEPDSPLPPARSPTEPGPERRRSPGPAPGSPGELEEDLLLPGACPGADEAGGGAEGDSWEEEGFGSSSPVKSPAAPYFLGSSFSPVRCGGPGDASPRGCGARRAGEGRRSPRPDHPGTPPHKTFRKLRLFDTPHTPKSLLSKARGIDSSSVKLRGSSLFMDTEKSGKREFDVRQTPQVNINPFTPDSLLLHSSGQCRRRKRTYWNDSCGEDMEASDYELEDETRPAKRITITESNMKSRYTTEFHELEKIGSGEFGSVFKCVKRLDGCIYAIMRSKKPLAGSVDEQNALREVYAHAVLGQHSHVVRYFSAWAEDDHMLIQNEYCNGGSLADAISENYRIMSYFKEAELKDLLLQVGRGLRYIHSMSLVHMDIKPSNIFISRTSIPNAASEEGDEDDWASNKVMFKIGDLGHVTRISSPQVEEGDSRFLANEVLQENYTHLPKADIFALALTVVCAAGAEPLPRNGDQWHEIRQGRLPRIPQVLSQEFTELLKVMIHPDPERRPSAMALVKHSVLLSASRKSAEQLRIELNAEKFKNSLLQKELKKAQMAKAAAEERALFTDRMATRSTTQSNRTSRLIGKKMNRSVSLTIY
# Hsp70 act = transcriptional activators of Hsp70 | activation, % at 10 µM | HeLa Hsp70 promoter luciferase reporter, luminescence; scaled: vehicle 0, proteasome-inhibitor control 100% | AID 1203 | hit rate 0.04% among 200,000;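 active = activation above the mean across all tested compounds plus 3 SD, cutoff set per campaign, cut at about 5.5% in these data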;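 note: 100% = MG132 at 30 µM as the positive control and 0% = DMSO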
# PKD1 kinase inh = inhibitors of human PKD1 kinase; Q15139; PKD1 kinase fluorescence polarization assay; inhibition, % (no concentration beside the values); hit rate 0.056% among 200,000; AID 797; in the data active = inhibition above about 50%
# * hit, by the source's call; / = no result given.
SMILES,Arbovirus anti,Efa HMGR inh,Wee1 stabilizer,Hsp70 act,PKD1 kinase inh
CC(C)c1cc(C(F)(F)F)n2nc(C(=O)Nc3ccc4c(c3)OCO4)cc2n1,31*,-7,0,0,8
CC(=O)Nc1ccc(S(=O)(=O)N2CCN(Cc3cccs3)CC2)cc1,5,1,2,0,0
CCCCOc1nc(N2CCOCC2)nc(C)c1[N+](=O)[O-],/,/,1,/,/
Cc1nonc1OCCNCCNc1ccc([N+](=O)[O-])cc1Cl,1,-4,-4,0,13
CCn1c(CNC(=O)Cc2ccc(OC)cc2)nnc1SCC(=O)Nc1ccc(C(=O)O)cc1,0,-1,0,0,-1
COc1cc(C)nc(Oc2ccc(OCCOc3ccccc3)nn2)n1,1,19*,0,0,-5
CCOC(=O)c1cnc(COc2ccc(OC)cc2)[nH]c1=O,/,/,4,/,/
CCOC(=O)c1c(NC(=O)CSC2=NN3CCCC(=O)N=C3S2)sc2c1CCCCC2,0,-1,-1,0,-8
CC(C)N1C(=O)c2ccccc2N(Cc2ccccc2)S1(=O)=O,/,/,10*,/,/
Cc1cccc(OCC(=O)Nc2cccc(C(=O)Nc3ccccc3C(=O)O)c2)c1,55*,-1,-1,0,1
COc1cc(/C=N/c2oc(-c3ccccc3)cc2C#N)ccc1O,-8,10*,2,0,-5
O=C(Nc1nc2ccccc2s1)c1cc(-c2ccccc2)nn1-c1ccccc1,49*,2,-2,0,-6
CC12CCC(c3c(CO)nn(-c4ccccc4)c31)C2(C)C (configuration not stated),13,0,10*,0,-3
Cc1cc(N)n(-c2nc3ccccc3s2)n1,16,9.6*,3,0,-2
CC1=NN(c2ccccc2)C(=O)/C1=C\c1c(C)[nH]n(-c2ccccc2)c1=O,4,-3,16*,0,4
COc1cc(C2NC(=S)NC(c3ccccc3)=C2C(C)=O)cc(Cl)c1OCC(=O)O (configuration not stated),0,-3,-3,0,-10
NS(=O)(=O)c1ccc(CCNC(=O)CSc2nc3ccsc3c(=O)n2CC2CCC(C(=O)O)CC2)cc1 (configuration not stated),15,-5,11*,0,0
CCN(Cc1ccncc1)Cc1cn(C)nc1-c1ccc(Oc2ccccc2)cc1,3,-4,6,0,9
O=C(COC(=O)Cc1ccccc1F)Nc1cccc(F)c1,3,-4,-3,0,-4
CCc1cc(C(=O)N/N=C/c2c(C)[nH]c3ccccc23)cs1,-6,-3,-1,0,2
CC1=NN(c2ccccc2)C(=O)C1N=Nc1ccc(C)cc1 (configuration not stated),0,-5,1,0,-5
CCOC(=O)N1CCN(C2OC(=O)c3ccccc32)CC1 (configuration not stated),-3,0,9.7*,0,-7
CC1CCCCN1CCn1c(=S)[nH]c2cc3c(cc2c1=O)OCO3 (configuration not stated),12,-1,-2,0,-2
Cc1ccc(C)c(Oc2coc3cc(OCC(=O)Nc4ccccc4C(C)C)ccc3c2=O)c1,-7,0,-1,0,-5
O=C(CNC(=O)c1ccc(S(=O)(=O)N2CCCC2)cc1)N/N=C/c1ccc(Cl)cc1,5,16*,0,0,-8
SMILES,Arbovirus anti,Efa HMGR inh,Wee1 stabilizer,Hsp70 act,PKD1 kinase inh
COc1ccc(OCCn2nnc(-c3ccc(Cl)cc3)n2)cc1,5,-8,16*,0,-4
CC(=O)c1ccc(NC(=O)C(C)n2c3ccccc3c3nc(=O)cc(C)n32)cc1 (configuration not stated),/,/,-1,/,/
CCCc1ccc(OCC(=O)Nc2cc(S(=O)(=O)CC)ccc2O)cc1,15,10*,-1,0,-6
Cc1nc2ccc(N=NC3=C(O)CC(C)(C)CC3=O)cc2s1,-5,-5,1,0,-10
CC/C(=N\NC(=O)c1ccc(N(C)C)cc1)c1ccccc1,-2,-2,9.5*,0,4
CC(=O)Nc1ccc(C(=O)Nc2nc(-c3cccnc3)cs2)cc1,25,2,3,0,-5
Cc1noc(C)c1C(=O)OCC(=O)Nc1cc(Cl)ccc1Oc1ccccc1,47*,0,-1,0,1
CC1=CC2=NC(=O)/C(=C\c3cccn3CCOc3cc(C)ccc3C)C(=N)N2O1,0,-7,-1,0,1
CC(=O)C1=C(O)C(=O)N(c2ccc(Br)cn2)C1c1ccc(F)cc1 (configuration not stated),1,-5,11*,0,-4
O=C(CCCN1C(=O)/C(=C\c2cccs2)SC1=S)Nc1ccccn1,0,14*,1,0,-1
O=C(Nc1ccccn1)c1cc2cc([N+](=O)[O-])ccc2s1,5,3,9.4*,0,7
O=C1CC(N2CCN(C3CC(=O)N(CCc4ccccc4)C3=O)CC2)C(=O)N1CCc1ccccc1 (configuration not stated),-1,-2,0,0,-15
CC(C)N(C(=O)NC(=O)NCC1CCCO1)S(C)(=O)=O (configuration not stated),1,1,9.5*,0,4
Cc1sc2ncnc(SCC(=O)N(C(C)C)C(C)C)c2c1C,6,11*,-2,0,-2
CC(C)/C=N/Nc1nc(-c2ccc(Br)cc2)cs1,15,-7,1,0,-5
O=C(CCc1nnc(Cc2ccc(-c3ccccc3)cc2)o1)NCCc1cccnc1,8,1,0,0,8
COc1ccc2oc(=O)c(/C(C)=N/NC(=O)c3ccncc3)cc2c1,2,1,8,0,-7
O=C(Nc1nc2c(F)cc(F)cc2s1)C1CC(=O)N(Cc2ccco2)C1 (configuration not stated),/,/,2,/,/
Cn1nnnc1SCC1=C(C(=O)O)N2C(=O)[C@@H](NC(=O)[C@H](O)c3ccccc3)[C@H]2SC1,9,-1,-4,0,1
COc1ccc(-n2c(SCC(=O)N3CCc4ccccc43)nnc2-c2c[nH]c3ccccc23)cc1,-5,-7,2,0,-11
Cc1cc(C)nc(NC(=O)c2cccc(Cl)c2)n1,-3,0,0,0,-11
O=C(COC(=O)COc1ccccc1[N+](=O)[O-])NC1CCCC1,-3,0,10*,0,-3
CCn1c(-c2nn(C)c(C)c2Cl)n[nH]c1=S,2,11*,2,0,2
CCN(c1ccccc1)S(=O)(=O)c1ccc(Cl)c(NC(=O)CSc2nnc(C)s2)c1,-9,-4,5,0,-6
CC(C)Nc1nnc(SCC(=O)NCc2ccc3c(c2)OCO3)s1,9,0,-2,0,2
CCc1ccc(NC(=O)Cn2c(=O)n(CCC(=O)NC3CCN(Cc4ccccc4)CC3)c(=O)c3ccccc32)cc1,/,/,-2,/,/
CCOc1ccc(N(CC(=O)NC(C(C)C)C(C)C)S(=O)(=O)c2ccc(OC)c(OC)c2)cc1,1,-1,4,0,3
COC(=O)c1c(SCc2ccc(C#N)cc2)nc(=O)[nH]c1C,78*,-3,-1,0,-6
COc1ccc(CNC(=O)C(NC(C)=O)C(=O)Nc2ccc(C(C)C)cc2)cc1 (configuration not stated),-14,12*,-3,0,3
CCCc1nn2c(N)c(/C=C3\C=Nc4ccccc43)c(=O)nc2s1,71*,-2,3,0,-18

# Screening results deposited in PubChem BioAssay by several laboratories.
